Screening results (PubChem BioAssay)
Rows were chosen to be rich in hits. Some 4.5% of all compounds tested hit in one or more screens of this group.
tim23-1 inh = tim23-1 yeast growth inhibition. S. cerevisiae tim23-1 growth, BacTiter-Glo luminescence, 24 h. inhibition, % at 20 µM. 330,000 compounds, 1.3% hits;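 active means growth inhibition of the mutant yeast at or above 50%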;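 further: temperature-sensitive mutant grown at 25 °C; plate controls were DMSO-treated mutant yeast for no effect and medium wells lacking yeast for full effect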
PfHsp90 yeast 2 = growth inhibition of yeast expressing Plasmodium Hsp90; S. cerevisiae expressing PfHsp90, BacTiter-Glo ATP, 48 h; yeast lacking PDR1 and PDR3 efflux regulators; inhibition, % at 9.4 µM; 310,000 compounds, 0.32% hits; AID 504621;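 active means every replicate shows inhibition above about 80%, whatever the replicate mean, limit read from the data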;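 further: 0% = DMSO neutral controls and 100% = 20 µM radicicol positive controls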
TIM10 inh = inhibits growth of TIM10 yeast strain; inhibition, % at 10 µM; 330,000 compounds, 1.4% hits; S. cerevisiae TIM10 strain growth, BacTiter-Glo luminescence, 24 h; AID 463195;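 active means inhibition of 40% or more at the single tested concentration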;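 further: wild-type TIM10 isogenic control strain grown at permissive 25 °C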
tim10-1 inh = inhibits growth of tim10-1 mutant yeast. inhibition, % at 20 µM. 330,000 compounds, 2.2% hits. S. cerevisiae tim10-1 ts strain growth, BacTiter-Glo, 24 h. AID 463190;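 active means inhibition of at least 40%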;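 further: mutant grown at 25 °C; 0% = DMSO wells with yeast and 100% = wells holding no yeast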
NALP3 yeast inh = inhibitors of NALP3 inflammasome in yeast; inhibition, % at 10 µM; 330,000 compounds, 0.39% hits; AID 2825; Yeast reconstituted NLRP3/ASC/caspase-1, beta-gal luminescence, 24 h;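 active means inhibition of 50% or more; inactive means inhibition below 50%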;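 further: plate controls were induced DMSO wells for no effect and uninduced yeast grown without galactose for full effect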
SKKanGAS inh = blocks kanamycin growth of S. pyogenes SKKanGAS strain | BacTiter-Glo, 6 h | inhibition, % at 7.5 µM | 300,000 compounds, 1.3% hits | AID 1662;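 active means mean replicate score, as percent of positive control median, at least 50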;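 further: strain carries kanamycin resistance gene driven by streptokinase promoter and grows in 40 µg/ml kanamycin; loss of luminescence reflects streptokinase promoter inhibition or plain growth inhibition; 0% = median of DMSO wells and 100% = positive control at its reference dose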
NALP3 yeast conf = NALP3 inhibition confirmation in yeast | shares compounds with NALP3 yeast inh | yeast expressing human NALP3, luminescence | inhibition, % at 10 µM | 1,300 compounds, 81% hits; in the data active means inhibition above about 48%
Casp1 ASC ctr = counter-screen for NALP3 inhibitors: yeast caspase-1-ASC; shares compounds with NALP3 yeast inh; yeast expressing Caspase-1-ASC, luminescence counter screen; inhibition, % at 10 µM; 1,000 compounds, 66% hits
NALP3 yeast rt = confirmation retest of NALP3 inhibitors in yeast | yeast expressing human NALP3, luminescence read-out | AID 488794 | inhibition, % at 10 µM | 1,000 compounds, 53% hits | shares compounds with NALP3 yeast inh
The depositor's hits bear a star; / = no result shown. Unless noted, no stated cut-off is given here; in the data, active means inhibition above about 50%; inactive means the rest.

SMILES | tim23-1 inh | PfHsp90 yeast 2 | TIM10 inh | tim10-1 inh | NALP3 yeast inh | SKKanGAS inh | NALP3 yeast conf | Casp1 ASC ctr | NALP3 yeast rt
Cc1c(/C(Cc2ccccc2)=N/O)c2ccccc2n1C | 16.1 | -1.4 | -0.3 | 9.9 | 56.4* | -0.6 | 60.8* | 51.5* | 52.8*
Nc1ncnc2c1ncn2[C@@H]1O[C@H](COS(=O)(=O)O)[C@@H](O)[C@H]1O | 0.1 | -16.7 | 2.8 | 0.1 | 7.6 | / | / | / | /
O=C(c1cc(-c2cccc(Cl)c2)on1)N1CCCC1 | 17.6 | 17.4 | 7.8 | -14.6 | 58.9* | -0.7 | 76.7* | 76.2* | 64.4*
O=C(CSc1cccc2cccc(Cl)c12)NCc1cccs1 | 14.1 | 4.3 | 15.0 | 27.1 | 51.6* | -14.8 | 64.6* | 45.0 | 31.4
COc1ccccc1/C=N\NC(=O)c1c(C)nc2ccc(Cl)cn12 | 13.7 | 18.1 | 4.4 | 8.1 | 14.5 | -2.6 | / | / | /
C(=C\c1ccccc1)/CSc1nnc(-c2cccnc2)o1 | 25.7 | -9.6 | -4.3 | 20.9 | 52.3* | -7.4 | 44.9 | 47.2 | 37.1
Cc1cccc(OCc2nc(C#N)c(N3CCCC3)o2)c1 | 23.7 | 6.2 | 10.7 | 12.1 | 56.7* | -2.1 | 46.5 | 64.5* | 51.3*
O=C(NC1=NCCS1)c1ccccc1OCc1ccccc1Cl | 44.6 | -13.6 | 25.1 | 9.2 | 95.8* | 11.3 | 99.2* | 97.8* | 97.8*
Cc1cc(/C=C2\SC(=S)NC2=O)c(C)n1-c1ccccc1 | 28.6 | / | 6.4 | 24.0 | 25.7 | 40.9 | / | / | /
O=C(CCl)Nc1ccc(N2CCCCCC2)cc1 | 30.5 | 4.9 | 8.0 | 6.1 | 59.8* | -3.2 | 77.2* | 76.0* | 53.0*
O=C(N/N=C/c1cc(Br)c(O)c(Br)c1O)c1cccnc1 | 4.6 | -13.5 | 7.0 | -4.6 | 19.9 | 7.7 | / | / | /
O=C(C1CC1)N1CCc2[nH]c3ccccc3c2C1 | -0.3 | / | -2.4 | 8.2 | 19.0 | 9.5 | / | / | /
CCn1c(C)csc1=NC(=O)c1ccccc1 | 25.4 | 25.0 | 18.0 | -27.0 | 53.4* | -3.7 | 60.6* | 47.9 | 43.7
COc1ccc2sc(-c3ccccc3OC)c(-c3ccc(OCCN(C)C)cc3)c2c1 | 40.7 | 18.6 | 24.5 | 3.1 | / | / | / | / | /
CCC(=O)Nc1nc2ccccc2n1CCN1CCOCC1 | 3.2 | 11.7 | 0.9 | 10.5 | 11.3 | -3.2 | / | / | /
N#Cc1ccc(C(=O)OCCCc2cc3ccccc3c(=O)o2)cc1 | 14.8 | 12.2 | -26.1 | -27.5 | 65.6* | / | 61.2* | 60.8* | 63.1*
S=C(Nc1ccc(Cl)c(Cl)c1)NC1CCCCC1 | 34.4 | / | 33.9 | 36.1 | 52.6* | 18.3 | 59.2* | 85.2* | 68.5*
O=C(NCc1ccco1)C1CCCN(c2ncnc3c2nc2n3CCCCC2)C1 (stereo not given) | 7.8 | -5.4 | 3.9 | 35.4 | -3.8 | -2.0 | / | / | /
CC(C)Cc1nc(SCc2cccnc2)c2c(=O)n(C)c(=O)n(C)c2n1 | 34.8 | 29.5 | -0.7 | 13.2 | 59.8* | 10.5 | 63.6* | 57.0* | 42.2
Nc1ccccc1SC/C=C/CSc1ccccc1N | -16.0 | -24.0 | -45.5 | -69.9 | 52.4* | -2.3 | 57.2* | 45.1 | 40.2
N#Cc1nc(COc2ccccc2)oc1N1CCCCC1 | 23.8 | -5.3 | -9.5 | 22.2 | 61.6* | 0.3 | 70.2* | 59.8* | 48.1
O=C(/C=C/c1ccccc1Cl)NCc1ccccc1 | 10.7 | 1.3 | 1.2 | 15.3 | 24.6 | 0.4 | / | / | /
COc1ccc(C(NC(=O)c2c(F)c(F)c(F)c(F)c2F)c2ccccc2)cc1 (stereo not given) | 8.7 | 32.9 | 2.9 | 9.7 | 62.7* | 7.6 | 33.5 | / | /
CCOc1ccc(NC(=O)CCC(=O)NNC(=O)c2ccccc2Cl)cc1 | 16.6 | -42.2 | -0.6 | 7.4 | 19.0 | / | / | / | /
O=C1CC(NS(=O)(=O)c2cc(F)ccc2F)CN1c1ccc2c(c1)OCCO2 (stereo not given) | 7.8 | 20.0 | 12.6 | 16.7 | 0.6 | 19.7 | / | / | /
CCOCCn1ccc2c(OCC(=O)NCCc3ccc(OC)c(OC)c3)cccc2c1=O | 16.4 | -11.9 | 9.4 | 16.7 | 10.7 | -9.7 | / | / | /
Cn1c(=O)c2c(nc(N/N=C/c3cccs3)n2Cc2ccccc2)n(C)c1=O | 0.0 | -2.0 | 3.3 | -5.7 | 16.1 | 7.0 | / | / | /
